This is part of a sample that, as a whole, favours compounds with a hit. Of some 83,000 tested, about 20% had one in any assay.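 Testing used 96-well plates and a 48-hour single-concentration exposure. Example: -40 means 40% of the starting cells died.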 The source made the active and inactive calls. How the source made its calls: active means growth percent below 10; inactive means the rest.
Assays:
Experiment in all cases: NCI-60 one-dose screen, 48 h (100 = growth as untreated, 0 = no growth, -100 = all killed)
Conditions in all cases: 10 µM
T-47D breast = system: T-47D breast
BT-549 breast = system: BT-549 breast
MDA-MB-435 melanoma = system: MDA-MB-435 melanoma
SW-620 colon = system: SW-620 colon
MCF7 breast = system: MCF7 breast
HCT-116 colon = system: HCT-116 colon
HCC-2998 colon = system: HCC-2998 colon
KM12 colon = system: KM12 colon

Measured: growth

COC(=O)c1c(C)nc(Nc2nc3ccccc3s2)nc1-c1ccc(Cl)cc1Cl
inactive: T-47D breast 105% | BT-549 breast 101% | MDA-MB-435 melanoma 111% | SW-620 colon 104% | MCF7 breast 78.5% | HCT-116 colon 98.4% | HCC-2998 colon 108% | KM12 colon 103%

CCOc1cc(Br)c(C(C)NC(=O)c2cccc(OC)c2)cc1OCC (centres undefined)
inactive: T-47D breast 80.8% | BT-549 breast 87% | SW-620 colon 85.7% | MCF7 breast 64.4% | HCT-116 colon 56.2% | HCC-2998 colon 37.7% | KM12 colon 84.1%
active: MDA-MB-435 melanoma 6.36%

CC(=O)Oc1c(C)c(C)c2c(c1C)CCC(C)(CC(=O)OCCCCCCCCCCC[P+](c1ccccc1)(c1ccccc1)c1ccccc1)O2 (centres undefined)
active: T-47D breast -64.1% | BT-549 breast -91.4% | MDA-MB-435 melanoma -89.2% | SW-620 colon -68.2% | MCF7 breast -87.2% | HCT-116 colon -95.6% | HCC-2998 colon -61% | KM12 colon -71.3%

CC1(C)CNC(=O)N1
inactive: T-47D breast 99.2% | BT-549 breast 103% | MDA-MB-435 melanoma 102% | SW-620 colon 102% | MCF7 breast 94.5% | HCT-116 colon 91.6% | HCC-2998 colon 95.7% | KM12 colon 104%

O=C(c1ccc(Cl)cc1)c1no[n+]([O-])c1C(=O)c1ccc(Cl)cc1
inactive: T-47D breast 89.6% | BT-549 breast 98.7% | MDA-MB-435 melanoma 89.8% | SW-620 colon 44.2% | MCF7 breast 92.1% | HCT-116 colon 49% | HCC-2998 colon 113% | KM12 colon 88.5%

COc1ccc(/C(CS(=O)(=O)c2ccccc2)=N\O)cc1
inactive: T-47D breast 93.4% | BT-549 breast 102% | MDA-MB-435 melanoma 94.1% | SW-620 colon 111% | MCF7 breast 94.6% | HCT-116 colon 125% | HCC-2998 colon 112% | KM12 colon 123%

COC(=O)[C@]12CC[C@@H](C)[C@H](C)[C@@H]1C1=CC[C@@H]3[C@@]4(C)C[C@@H](O)[C@H](O)[C@@](C)(CO)[C@@H]4[C@H](O)C[C@@]3(C)[C@]1(C)CC2
active: T-47D breast -47.1% | BT-549 breast -66.1% | MDA-MB-435 melanoma -66.9% | SW-620 colon -54.1% | MCF7 breast -24.3% | HCT-116 colon -82.3% | HCC-2998 colon -89.2% | KM12 colon -74.2%

CNC(=O)c1cc(Oc2ccc(NC(=O)Nc3ccc(Cl)c(OC(C)C)c3)c(F)c2)ccn1
inactive: BT-549 breast 75.1% | MDA-MB-435 melanoma 43.2% | SW-620 colon 68.2% | MCF7 breast 31% | HCT-116 colon 30.4% | HCC-2998 colon 66.7% | KM12 colon 24.4%
active: T-47D breast 9.9%

CC1(CO)CCCC12OCCO2 (centres undefined)
inactive: T-47D breast 111% | BT-549 breast 99.9% | MDA-MB-435 melanoma 92.8% | SW-620 colon 108% | MCF7 breast 95.2% | HCT-116 colon 105% | HCC-2998 colon 111% | KM12 colon 112%

N#Cc1ccc(-n2cnc(NC(=O)[C@H]3CCN(C#N)C3)c2)cc1
active: T-47D breast -9.28% | MCF7 breast 4.82% | HCT-116 colon 5.34% | KM12 colon 8.31%
inactive: BT-549 breast 18.5% | MDA-MB-435 melanoma 16.2% | SW-620 colon 16.6% | HCC-2998 colon 38.5%

O=C(Nc1ccc(OCc2nnc(-c3ccccc3)o2)c(F)c1)Nc1ccc(Cl)c(Cl)c1
inactive: T-47D breast 33.7% | BT-549 breast 79% | MDA-MB-435 melanoma 68.8% | SW-620 colon 66.3% | MCF7 breast 57.7% | HCT-116 colon 49.2% | HCC-2998 colon 58.5% | KM12 colon 34.1%

c1ccc(COCC[P+](c2ccccc2)(c2ccccc2)c2ccccc2)cc1
inactive: T-47D breast 12% | SW-620 colon 14%
active: BT-549 breast 5.25% | MDA-MB-435 melanoma -0.102% | MCF7 breast 4.89% | HCT-116 colon 5.42% | HCC-2998 colon 6.68% | KM12 colon 6.34%

CCc1nn2c(-c3cc(OC)c(OC)c(OC)c3)c(-c3cc(OC)c(OC)c(OC)c3)nc2s1
inactive: T-47D breast 81.4% | BT-549 breast 89.6% | MDA-MB-435 melanoma 83.4% | SW-620 colon 86.3% | MCF7 breast 57.4% | HCT-116 colon 71.8% | HCC-2998 colon 102% | KM12 colon 100%

COc1ccc(-c2nsc3c2NC(=O)CC3c2ccc(Cl)cc2)cc1 (centres undefined)
inactive: T-47D breast 69.1% | BT-549 breast 73.5% | MDA-MB-435 melanoma 81% | SW-620 colon 103% | MCF7 breast 88.4% | HCT-116 colon 85.8% | HCC-2998 colon 93.2% | KM12 colon 82.7%

COc1cc(NS(C)(=O)=O)ccc1Nc1c2ccc(Cl)cc2nc2c(OC)cccc12
inactive: T-47D breast 27.7% | BT-549 breast 18.3% | MDA-MB-435 melanoma 51% | MCF7 breast 23.7%
active: SW-620 colon -32% | HCT-116 colon -63.7% | HCC-2998 colon -26.6% | KM12 colon -49.4%

O=C(NCc1cn(Cc2cccc(Oc3ccccc3)c2)nn1)c1cccnc1Nc1ccccc1
active: MDA-MB-435 melanoma -8.66%
inactive: T-47D breast 72.3% | BT-549 breast 81.8% | SW-620 colon 40.8% | MCF7 breast 18.1% | HCT-116 colon 26.1% | HCC-2998 colon 57.1% | KM12 colon 29.5%

COc1cc(C2=Nc3c/c(=C\c4c(O)[nH]c5ccc(Cl)cc45)ccc3=N2)cc(OC)c1OC
active: BT-549 breast -28.2% | MDA-MB-435 melanoma -65.7% | SW-620 colon -48.2% | MCF7 breast -41.8% | HCT-116 colon -51.4% | KM12 colon 5.27%
inactive: T-47D breast 48.5% | HCC-2998 colon 66.3%

CN(C)CCCN(Cc1ccccc1O)C(=S)Nc1ccc(Cl)cc1
inactive: T-47D breast 93.4% | BT-549 breast 105% | MDA-MB-435 melanoma 109% | SW-620 colon 100% | MCF7 breast 99% | HCT-116 colon 108% | HCC-2998 colon 83.4% | KM12 colon 105%

CC(C)CCN(CCCNc1c2c(nc3cc(Cl)ccc13)CCCC2)CCC(C)C
inactive: T-47D breast 61.7% | BT-549 breast 87% | MDA-MB-435 melanoma 86.2% | SW-620 colon 55.1% | MCF7 breast 40% | HCT-116 colon 31.8% | HCC-2998 colon 90.1% | KM12 colon 73.1%

NC1CCC(Nc2nc(NCc3ccc(-c4ccco4)nc3)c3ncn(C4CCCC4)c3n2)CC1 (centres undefined)
inactive: MDA-MB-435 melanoma 11.4%
active: T-47D breast -11.3% | BT-549 breast -25.7% | SW-620 colon 7.93% | MCF7 breast 1.09% | HCT-116 colon 3.79% | HCC-2998 colon -19% | KM12 colon 4.05%

Cc1nc2cc(-n3c(-c4ccc(F)cc4)nc4ccccc4c3=O)ccc2n1Cc1ccccc1
inactive: SW-620 colon 11.6% | HCC-2998 colon 61.7% | KM12 colon 18.7%
active: T-47D breast -29% | BT-549 breast 2.3% | MDA-MB-435 melanoma -32.6% | MCF7 breast -24.9% | HCT-116 colon -18.8%

O=C(N/N=c1/ccoc2cccnc12)N1CCN(c2ncccn2)CC1
active: T-47D breast 9.29%
inactive: BT-549 breast 47.9% | MDA-MB-435 melanoma 34.9% | SW-620 colon 33.1% | MCF7 breast 11.2% | HCT-116 colon 16% | HCC-2998 colon 26.1% | KM12 colon 24.7%

O=NN(CC(=O)N/N=C/C=C\c1ccccc1)CC(=O)N/N=C/C=C/c1ccccc1
inactive: T-47D breast 89% | BT-549 breast 123% | MDA-MB-435 melanoma 103% | SW-620 colon 104% | MCF7 breast 69.6% | HCT-116 colon 96.2% | HCC-2998 colon 119% | KM12 colon 109%

COc1ccc(-c2ccccc2)cc1C(=O)c1ccc(-c2ccccc2)cc1
inactive: T-47D breast 85.7% | BT-549 breast 76.8% | SW-620 colon 52.3% | MCF7 breast 50.6% | HCT-116 colon 60.8% | HCC-2998 colon 74.6% | KM12 colon 48.5%
active: MDA-MB-435 melanoma -7.15%

CCN(Cc1ccccc1)C1CCN(Cc2cc(Br)ccc2O)CC1
active: HCC-2998 colon 2.04%
inactive: T-47D breast 44.3% | BT-549 breast 80.6% | MDA-MB-435 melanoma 52.1% | SW-620 colon 63.7% | MCF7 breast 46.5% | HCT-116 colon 38.7% | KM12 colon 51.3%

O=C(CCCC(=O)N/N=C/c1cc(Cl)ccc1O)N/N=C\c1cc(Cl)ccc1O
inactive: T-47D breast 24.1% | BT-549 breast 29.2% | MDA-MB-435 melanoma 45.1% | SW-620 colon 30.9% | MCF7 breast 14.3% | HCT-116 colon 24.7% | HCC-2998 colon 29.2% | KM12 colon 27.8%

CCOC(=O)c1cc2c(n1Cc1cc(OC)cc(OC)c1)-c1oncc1CC2
active: MDA-MB-435 melanoma -37%
inactive: T-47D breast 54.8% | BT-549 breast 39.5% | SW-620 colon 34.9% | MCF7 breast 16.6% | HCT-116 colon 14.2% | HCC-2998 colon 19.4% | KM12 colon 19.5%

O=C(NNc1nc(N2CCCC2)nc(N2CCCC2)n1)c1ccccc1
inactive: T-47D breast 97.6% | BT-549 breast 112% | MDA-MB-435 melanoma 117% | SW-620 colon 104% | MCF7 breast 96.2% | HCT-116 colon 109% | HCC-2998 colon 106% | KM12 colon 104%

N#Cc1c(-c2ccccc2)nc(SCC(=O)N2CCOCC2)[nH]c1=O
inactive: T-47D breast 93.4% | BT-549 breast 88.2% | MDA-MB-435 melanoma 112% | SW-620 colon 106% | MCF7 breast 89.7% | HCT-116 colon 99.9% | HCC-2998 colon 109% | KM12 colon 114%

C/C(=N\NC(=S)N1CCCC1)c1ccccn1
inactive: T-47D breast 18.3% | BT-549 breast 28.1% | MDA-MB-435 melanoma 19.2% | SW-620 colon 22.6% | MCF7 breast 14.2% | HCT-116 colon 22.3% | HCC-2998 colon 14.7% | KM12 colon 17.4%

CCOC(=O)c1c(C(F)(F)F)n([O-])c2ccc(OC)cc2[n+]1=O
inactive: T-47D breast 12% | MDA-MB-435 melanoma 23.6% | SW-620 colon 30.2% | MCF7 breast 31.9% | HCT-116 colon 29.4% | HCC-2998 colon 43.8% | KM12 colon 43.7%
active: BT-549 breast -3.39%

Clc1cc(Cl)c(OCCCCCCN2CCNCC2)c(Cl)c1
inactive: T-47D breast 39.8% | BT-549 breast 70.4% | MDA-MB-435 melanoma 10.5% | HCT-116 colon 12% | KM12 colon 21.3%
active: SW-620 colon -44% | MCF7 breast -24.5% | HCC-2998 colon -34%

COc1ccc(S(=O)(=O)Nc2cc(/C=C\c3cc(OC)c(OC)c(OC)c3)ccc2OC)cc1
inactive: T-47D breast 71.7% | BT-549 breast 26.9% | SW-620 colon 21.3% | HCC-2998 colon 16%
active: MDA-MB-435 melanoma -37.9% | MCF7 breast -9.99% | HCT-116 colon 4.3% | KM12 colon -5.35%
